From ChEMBL document CHEMBL3433997, “St. Jude Leishmania screening dataset” (2016)

Key:
Type in all cases: functional
[1] = biological target: Solute carrier family 2, facilitated glucose transporter member 1 (Homo sapiens) (UniProt P11166); test: ST_JUDE_LEISH: Cytotoxicity at 2uM final concentration against transgenic Leishmania Mexicana promastigotes LmGLUT1 that are glucose transport deficient and complemented with the human glucose transporter GLUT1. Activity is measured by DNA content using SYBR green in vitro
Solute carrier family 2, facilitated glucose transporter member 1 (Homo sapiens), sequence (P11166 whole entry): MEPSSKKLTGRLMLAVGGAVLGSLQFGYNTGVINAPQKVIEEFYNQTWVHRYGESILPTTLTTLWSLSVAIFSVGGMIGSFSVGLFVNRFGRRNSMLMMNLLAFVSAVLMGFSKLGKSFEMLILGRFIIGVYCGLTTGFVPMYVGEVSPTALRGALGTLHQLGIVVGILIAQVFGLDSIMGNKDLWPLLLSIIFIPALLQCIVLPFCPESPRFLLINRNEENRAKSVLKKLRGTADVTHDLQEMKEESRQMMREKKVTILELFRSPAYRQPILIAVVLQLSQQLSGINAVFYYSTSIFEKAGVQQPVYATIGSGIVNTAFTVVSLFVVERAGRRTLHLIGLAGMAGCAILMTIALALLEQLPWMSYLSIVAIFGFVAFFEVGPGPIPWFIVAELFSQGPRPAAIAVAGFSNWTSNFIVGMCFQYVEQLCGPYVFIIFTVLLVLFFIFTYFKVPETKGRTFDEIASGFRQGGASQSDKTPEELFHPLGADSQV

[2] = biological target: Hexose transporter 1 (Plasmodium falciparum) (UniProt O97467); test: ST_JUDE_LEISH: Cytotoxicity at 2uM final concentration against transgenic Leishmania Mexicana promastigotes LmPfHT that are glucose transport deficient and complemented with the Plasmodium falciparum hexose transporter. Activity is measured by DNA content using SYBR green in vitro
[3] = biological target: Glucose transporter (Leishmania mexicana) (UniProt O61059); test: ST_JUDE_LEISH: Cytotoxicity at 2uM final concentration against transgenic Leishmania Mexicana promastigotes LmGT2 that are glucose transport deficient and complemented with the L. Mexicana glucose transporter 2. Activity is measured by DNA content using SYBR green in vitro

| Structure (SMILES) | inhibition [1] | inhibition [2] | inhibition [3] |
| --- | --- | --- | --- |
| Cc1cc2ccc(-c3cccc(CN)c3)cc2nc1N | 0.93% | 1.15% | 0.73% |
| CN1CCC(NCc2cccc(-c3ccc(S(=O)(=O)NCc4ccccc4)cc3)c2)CC1 | 8.1% | 7.9% | 10.3% |
| N=C(N)NN=CC(=O)Nc1ccc(Cl)c(C(F)(F)F)c1 | 8.87% | 7.04% | 9.08% |
| COc1ccc(C2=CCN(c3ccc(Cl)c(Cl)c3)C2=O)cc1OCCN1CCCCC1 | 3.36% | 1.21% | -4.01% |
| Cn1cnc(CCNC(=O)c2ccc(-c3cccc(-c4nc5ccccc5[nH]4)c3)cc2)c1 | 0.8% | 0.81% | -1.62% |
| CCOc1cc(Cc2cnc(N)nc2N)cc(OC)c1OC | -1.63% | -0.5% | -0.04% |
| COc1ccc(-c2ccc(NC(=O)c3cccc(Cl)c3)cc2)cc1CN1CCCC1 | 11.7% | 2.9% | 4.28% |
| CCCCCCCc1c(C)[nH]c2ccc(F)cc2c1=O | -0.05% | 0.32% | -0.32% |
| O=C(C1CCN(C(c2ccccc2)c2ccc(Cl)c(Cl)c2)CC1)N1CC=CC1 (configuration not stated) | 0.54% | 3.99% | -0.23% |
| COc1cc(Nc2nccc(N3CCC(NC(=O)c4cccc(NC(C)=O)c4)C3)n2)cc(OC)c1OC (configuration not stated) | 0.31% | 0.55% | -0.85% |
| Cc1nc(-c2cccc(Nc3nccc(NCC(O)c4cccc(C(F)(F)F)c4)n3)c2)cs1 (configuration not stated) | 1.56% | 0.83% | -0.26% |
| O=C(Cc1cccnc1)N(Cc1ccc(-c2ccc(CNCc3cccnc3)cn2)cc1)C1CCN(Cc2ccccc2)CC1 | -1.34% | -0.95% | -1.68% |
| Cc1cccc2nc(-c3ccc(-c4ccc(NC(=O)NCc5ccccc5)cc4)s3)[nH]c12 | 3.85% | 4.61% | 1.02% |
| N#Cc1ccc(N(CCOc2ccc(Cl)cc2)Cc2ccccc2C(F)(F)F)cc1C(F)(F)F | -1.04% | -1.88% | -1.54% |
| COc1ccc2ccccc2c1C=NN=c1cc[nH]c2ccc(F)cc12 | 3.72% | 2.24% | 7.98% |
| O=C(Nc1ccc(N2CCN(Cc3ccccc3)CC2)cc1)c1cccs1 | 0.15% | 0.83% | -1.68% |
| Cc1ccc(/C=C2/SC(=Nc3ccccc3)NC2=O)c(C)c1 | 13.2% | 12.1% | 7.9% |
| N#Cc1ccc2c(c1)CCN(CCC1CCC(NC(=O)/C=C/c3cnc4ccccc4c3)CC1)CC2 (configuration not stated) | 8.52% | 4.53% | 3.67% |
| COCCNC(=O)C1CCN(C(c2ccc(Cl)cc2)c2ccc(Cl)cc2)CC1 | 7.23% | 6.03% | 9.02% |
| COc1cccc(Nc2nccc(-c3c(-c4cccc(NC(=O)c5c(F)cccc5F)c4)nn4ccccc34)n2)c1 | 5% | 13.3% | 5.92% |
| Cc1ccc2c(c1)NCC21CCN(C[C@@H](O)C2CCN(c3ccnc(Cl)c3)CC2)CC1C (some centres not stated) | 0.9% | 3.08% | 0.18% |
| CN(c1ccc(NC(=O)Nc2cc(C(C)(C)C)on2)cc1)c1ccnc(NCCN2CCOCC2)n1 | 32.3% | 57.4% | 5.4% |
| COc1ccc2ccccc2c1CCCCN1CCN(CC(c2ccc(F)cc2)N2CCN(C(C)C)CC2)CC1 (configuration not stated) | 17.9% | 9.64% | 12.3% |
| O=S(=O)(NCCN1CCCC1)c1cccc(-c2cccc(CNCCc3cccs3)c2)c1 | 11.7% | 12% | 8.7% |
| O=C(Cn1c(CCc2cccc(F)c2F)nc(=O)c2ccccc21)N(CCCN1CCCCC1)Cc1ccc(-c2ccc(C(F)(F)F)cc2)cc1 | 2.28% | 3.25% | 1.99% |

| Structure (SMILES) | inhibition [1] | inhibition [2] | inhibition [3] |
| --- | --- | --- | --- |
| Cc1cc(=NN=Cc2ccc(F)cc2)c2cc(F)ccc2[nH]1 | 2.6% | 3.14% | -7.33% |
| FC(F)(F)c1ccc2[nH]c(-c3ccc(-c4cccc(CNCc5cnn(-c6ccccc6)n5)c4)s3)nc2c1 | 2.87% | 3.4% | 2.46% |
| COc1ccc(-c2nc(NC(=O)Cc3ccc4c(c3)OCCO4)sc2C)cc1 | 3.71% | 4.52% | 5.29% |
| Cc1nc2sccn2c1C(=O)NCCc1ccccc1Cl | 0.29% | 1.15% | 1.69% |
| CC(C)C[C@H](NC(=O)c1ccc(OCCN2CCOCC2)cc1)C(=O)N[C@H](/C=N/N1CC(=O)NC1=O)CCc1ccccc1 | 3.3% | 4.15% | 2.88% |
| Cc1cc(=O)c(-c2ccc(Oc3ccc(C(F)(F)F)cc3)cc2)c(C)n1O | -1.23% | -2.25% | -1.9% |
| O=C(Nc1ccc(Cl)c(Cl)c1)C1CCC(=O)N1[C@@H](Cc1ccccc1)C(=O)NCCc1ccc(Cl)cc1 (some centres not stated) | 0.51% | 0.41% | 1.43% |
| COC(=O)C(C)(C)Cc1c(SC(C)(C)C)c2cc(C(C)C)ccc2n1Cc1ccc(Cl)cc1 | 2.2% | 5.38% | -0.32% |
| COc1cccc(NC(=O)Cn2c(C)c(C(=O)C(F)(F)F)c3ccccc32)c1 | 2.88% | 1.7% | 2.26% |
| O=C(Nc1ccnc2ccccc12)NC1CCN(CCc2ccccc2)CC1 | 12.1% | 10.9% | 7.91% |
| CC1(C)CC(NCCCCCCCOc2ccc(OCc3ccccc3)cc2)CC(C)(C)N1 | 103% | 102% | 55.4% |
| Cc1c(C)c2c(c(C)c1O)CC[C@](C)(C(=O)N1CCC(CCN3CCC(c4c[nH]c5ccccc45)CC3)CC1)O2 | 0.17% | -1.76% | -0.6% |
| Nc1nc(N)c2c3c(cnc2n1)CCCC3 | 9.74% | 9.11% | 10.8% |
| O=S(=O)(NCCN1CCCC1)c1ccc(-c2cccc(CNC3Cc4ccccc4C3)c2)cc1 | 2.76% | 8.98% | 6.15% |
| CC1CCc2sc(-c3nnc(SC(C)C(=O)N4CCCC4)o3)cc2C1 (configuration not stated) | 2.14% | 1.29% | -4.77% |
| CC(Cc1ccc(C(=O)OC(c2ccccc2)c2ccccc2)cc1)NCC(O)c1ccccc1 (configuration not stated) | 0.9% | 0.98% | -0.61% |
| CC1(C)NC(=N)N=C(NOCC=Cc2ccccc2)N1 | 3.05% | 2.87% | 3.12% |
| O=C(Cc1n[nH]c(=O)c2ccccc12)Nc1cccc(C(=O)Nc2cccc(C(F)(F)F)c2)c1 | 3.52% | 4.12% | 2.16% |
| Nc1nc(N)c2c(ccc3c2ncn3Cc2ccccc2)n1 | 12.9% | 13.7% | 10.5% |
| CC12CCC(C(=O)N(CC(O)Cn3c4ccc(Cl)cc4c4cc(Cl)ccc43)C1=O)C2(C)C (configuration not stated) | 2.14% | 0.85% | 0.38% |
| N#CCCn1nc(-c2ccc(Cl)cc2)c2c(c1=O)CCCC2 | 0.21% | 1.16% | 1.01% |
| COc1ccc(C(=O)CCc2ccc(O)cc2)cc1 | 1.26% | 1.48% | 2.43% |
| COc1ccc(C2NCCc3c2[nH]c2ccccc32)cc1CN1CCN(c2ccc(F)cc2)CC1 (configuration not stated) | 3.17% | 0.27% | 0.15% |
| COc1ccccc1CCNC(=O)c1cnc(N2CCN(c3ccncc3)CC2)c(Cl)c1 | 74.5% | 83.8% | 82.9% |
| O=C(/C=C/c1cc(C(F)(F)F)ccc1F)NCCCCCN1CCC(c2c[nH]c3ccccc23)CC1 | 0.77% | 1.47% | 0.28% |

| Structure (SMILES) | inhibition [1] | inhibition [2] | inhibition [3] |
| --- | --- | --- | --- |
| Cc1cccc(-c2cc3cc(Nc4ccnc5cc(-c6nccs6)ccc45)ccc3[nH]2)c1 | 1.71% | -0.37% | 1.12% |
| Cc1[nH]c(C)c(-c2ccc(Oc3ccc(F)cc3)cc2)c(=O)c1Br | 4.89% | 4.31% | 2.46% |
| COc1ccc2nc(-c3cccc(C)n3)nc(Nc3ccncc3)c2c1 | 11.6% | 1.8% | 2.21% |
| Cc1noc(C)c1-c1cccc(CNCc2ccc(-c3ccc(-c4nc5ccccc5[nH]4)s3)cc2)c1 | 1.82% | 1.38% | -0.04% |
| O=C(/C=C/c1ccc(Cl)c(Cl)c1)NCCCCCCN1CCN(C(=O)Nc2ccc(OC(F)F)cc2)CC1 | 5.36% | 6.98% | 6.38% |
| CC(CN1CCN(C)CC1)C(=O)Nc1ccc(-c2cccc(-c3nc4ccccc4[nH]3)c2)cc1 (configuration not stated) | 2.41% | 1.7% | -0.2% |
| Cc1nc(NC(=N)N)nc2cc3c(cc12)CCC3 | 0.91% | 0.44% | 0.48% |
| CCOc1ccc(-c2nonc2NC(=O)c2ccco2)cc1OCC | 1.01% | -0.52% | 0.72% |
| O=C(Nc1ccc(SC(F)(F)F)cc1)Nc1ccnc2ccccc12 | -1.32% | -0.22% | -2.28% |
| O=C(NCc1cccs1)[C@H](Cc1ccccc1)Nc1ccnc(NCCc2ccc(F)cc2)n1 | 11.2% | 9.62% | 9.52% |
| CCN(CC)CCON=Cc1cc(C)c2[nH]c3ccc(OCc4ccccc4)cc3c2c1C | -1.13% | 0.92% | -2.27% |
| COc1cc(Nc2nccc(-c3c(-c4cccc(NC(=O)c5c(F)cccc5F)c4)nn4ccccc34)n2)cc(OC)c1OC | 20.8% | 24.9% | 8.03% |
| COc1ccc(O)c(Cc2cnc3nc(N)nc(N)c3c2C)c1 | 12.3% | 11.2% | 11.4% |
| CCc1cccc(OCC2CCCN(c3ccc(C(=O)NC4CC4)cn3)C2)c1 (configuration not stated) | 4.71% | 3.55% | 3.3% |
| Oc1ccc(-c2ccccc2)cc1CNC1CCCCC1 | 2.86% | 0.92% | 2.38% |
| Cc1ccc(Nc2nccc(NCC(O)c3ccc(C(F)(F)F)cc3)n2)cc1 (configuration not stated) | 10% | 6.26% | 3.67% |
| CC(=O)N1N=C(c2[nH]c3ccc(Br)cc3c2C)OC1c1ccccc1 (configuration not stated) | 4.69% | 4.06% | 3.6% |
| Cc1ncccc1C(=O)Nc1cccc(-c2cccc(-c3nc4cccc(C)c4[nH]3)c2)c1 | 0.36% | 1.44% | 1.05% |
| Cc1[nH]c(C)c(-c2ccc(OCc3ccc(F)cc3)nc2)c(=O)c1Br | 2.71% | 2.42% | 0.74% |
| C=CCNC(=O)C(C)c1ccc2cc(OC)ccc2c1 (configuration not stated) | 0.71% | 0.77% | -0.06% |
| CCN(CC)S(=O)(=O)c1ccc(CCOCCCCCNCC(O)c2cc(Cl)c(N)c(Cl)c2)s1 (configuration not stated) | 2.8% | -2.21% | 1.26% |
| CC[C@H](NC(=O)c1c(CN2CCC(N3CCCCC3)CC2)c(-c2ccccc2)nc2c(Cl)c(O)ccc12)c1ccccc1 | 7.43% | 6.81% | 6.04% |
| COc1ccc(C2CC(c3ccccc3)=NN2C(=O)c2ccc(Br)o2)cc1 (configuration not stated) | -0.17% | 0.43% | 0.09% |
| COc1cc(N)c(Cl)cc1C(=O)NC1CCC(NCC2CCCCC2)CC1 (configuration not stated) | 2% | 1.99% | 1.15% |
